Experimental data taken from publication PMC5540273 (PLoS ONE, 2017).

Tested on: ACVRL1
Details: concentration: 1 μM,replicates: in singlicate; n = 1
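Note: KINOMEscan kinase panel screen.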

First: Cc1n[nH]c2cc(Nc3ccnc(Nc4cccc(CN5CCOCC5)c4)n3)ccc12 [GW682569]
Second: COc1cccc(CNC(=O)NC2CCN(c3ccnc(Nc4cc(OC)c(OC)c(OC)c4)n3)C2)c1 (stereo not shown) [GSK1379765]
The “%Inh” value of the first is higher: 17% for the first, 0% for the second.

For `Cl.Cl.NC[C@H](CC1CCCCC1)NC(=O)c1ccc(-c2ccnc3[nH]ccc23)s1` [GSK1581428], the “%Inh” value was 0%.

Tested on: T1, ADCK3
T1 construct: gene CABC1
Details: concentration: 1 μM,replicates: in singlicate; n = 1

First: CN1CCN(CCNc2nc3cc(Oc4ccc(NC(=O)Nc5cc(C(F)(F)F)ccc5F)cc4)ccc3[nH]2)CC1.Cl.Cl [GW768504]
Second: COC(=O)Nc1nc2cc(Oc3ccc(NC(=O)Nc4cc(C(F)(F)F)ccc4Cl)cc3)ccc2[nH]1.Cl [GW697465]
The “%Inh” value of the first is lower: 0% for the first, 82% for the second.

First: COc1cccc(OC)c1C(=O)Nc1cccc(-c2nn3ccccc3c2-c2ccnc(Nc3cccc(F)c3)n2)c1 [GSK361065]
Second: COC(=O)c1cccc(NC(=O)NC2CCN(c3ccnc(Nc4cc(OC)c(OC)c(OC)c4)n3)C2)c1 (stereo not shown) [GSK1379767]
The “%Inh” value of the first is lower: 0% for the first, 21% for the second.

First: CC(=O)Nc1ccc(-c2cc3ncnc(SCC(=O)O)c3s2)cc1
Second: NC(=O)Nc1sc(-c2ccc(F)cc2)cc1C(N)=O [GW789449]
The “%Inh” value of the first is lower: 0% for the first, 5% for the second.

Going from `CCOC(=O)N1CCC(n2cnc(-c3ccc(F)cc3)c2-c2ccnc(N)n2)CC1` [SB-219952] to `CSc1nccc(-c2c(-c3ccc(F)cc3)ncn2CCCN2CCOCC2)n1.Cl` [SB-217146], the “%Inh” value falls from 15% to 0%.

First: C[C@@H]1CCN(C(=O)N2CCCC2)C[C@@H]1N(C)c1ncnc2[nH]ccc12
Second: Cl.Cl.NC[C@H](CC1CCCCC1)NC(=O)c1ccc(-c2ccnc3[nH]ccc23)s1 [GSK1581428]
The “%Inh” value of the first is lower: 7% for the first, 13% for the second.

Going from `COc1cccc(C2=C(Nc3cccc(Cl)c3)C(=O)NC2=O)c1` [SB-341556] to `CN(c1cccc(CNc2nc(Nc3ccc4c(c3)CC(=O)N4)ncc2C(F)(F)F)c1)S(C)(=O)=O`, the “%Inh” value falls from 24% to 0%.

First: COC(=O)c1cccc(NC(=O)NC2CCN(c3ccnc(NCc4ccc(F)cc4)n3)CC2)c1 [GSK1379860]
Second: N#Cc1cccc(C(=O)NC2CCN(c3ccnc(Nc4ccc(F)cc4)n3)C2)c1 (stereo not shown) [GSK1379708]
The “%Inh” value of the first is higher: 5% for the first, 0% for the second.

Compared with `O=C(Nc1ccc(Oc2ccc3nc(NC(=O)C4CC4)cn3n2)c(F)c1)c1cccn(-c2ccccc2)c1=O`, `Cc1ccc(C(=O)Nc2ccc(Oc3ccc4nc(NC(=O)C5CC5)cn4c3)c(F)c2)c(=O)n1-c1ccccc1` is lower in “%Inh” value: 16% for the first, 13% for the second.

Going from `Cn1ccc2ncnc(Oc3ccc(NC(=O)Nc4cncc(C(F)(F)F)c4)c(Cl)c3)c21` to `Cn1ccc2ncnc(Oc3ccc(NC(=O)Nc4cccc(C(F)(F)F)c4)c(F)c3)c21`, the “%Inh” value rises from 2% to 18%.

Compared with `CCn1c(-c2nonc2N)nc2cncc(CNC3CCNCC3)c21.Cl` [SB-747651], `Cc1n[nH]c2cc(Nc3ccnc(Nc4cccc(CN5CCOCC5)c4)n3)ccc12` [GW682569] is higher in “%Inh” value: 1% for the first, 19% for the second.

First: Cl.c1ccc(Oc2ccc(Nc3ccnc4cc(-c5ccc(CN6CCNCC6)o5)ccc34)cc2)nc1 [GW567142]
Second: COc1cc2c(Nc3ccc(NC(=O)c4ccccc4)cc3)ncnc2cc1OCCCN1CCOCC1 [GSK301329]
The “%Inh” value of the first is lower: 0% for the first, 10% for the second.

Going from `Nc1nccc(-c2ccc3c(N)n[nH]c3c2)n1` [GSK1034945] to `Cl.Nc1n[nH]c2cc(-c3ccccn3)ccc12` [GSK2189892], the “%Inh” value rises from 1% to 11%.

Going from `O=C(Nc1cccc(C(F)(F)F)c1)c1cccc(Oc2ccc3nccn3n2)c1` to `CC(=O)Nc1nc2cnc(Nc3cc(NC(=O)c4cccc(CC(C)(C)C#N)c4)ccc3C)nc2s1`, the “%Inh” value falls from 14% to 3%.

Going from `CCNCC(Cc1ccccc1)NC(=O)c1cc(Br)c(-c2ccnc3[nH]ccc23)s1.Cl.Cl` (stereo not shown) [GSK1383280] to `CNC(=O)c1ccccc1Nc1nc(Nc2cccc(CS(C)(=O)=O)c2)ncc1C.O=CO` [GSK1520489], the “%Inh” value falls from 12% to 0%.

First: O=C1NCCc2[nH]c(-c3ccncc3)cc21
Second: Cc1ccn2nc(-c3ccc(F)cc3)c(-c3ccncc3)c2c1.Cl [GW457859]
The “%Inh” value of the first is higher: 33% for the first, 17% for the second.

Compared with `CS(=O)c1ccc(-c2coc3ccc(-c4n[nH]c(=O)o4)cc23)cc1` (stereo not shown), `Cc1nnc(-c2ccc3occ(-c4ccc(S(C)=O)cc4)c3n2)o1` (stereo not shown) is higher in “%Inh” value: 0% for the first, 2% for the second.

Compared with `Cn1ccc2ncnc(Oc3ccc(NC(=O)Nc4cnn(C(C)(C)C)c4)c(Cl)c3)c21`, `C[C@@H](Oc1cc(-n2cnc3cc(-c4cnn(C)c4)ccc32)sc1C(N)=O)c1ccccc1Cl` [GSK580432] is higher in “%Inh” value: 0% for the first, 13% for the second.

Going from `COc1cc2ncn(-c3cc(OCC4CCCCC4)c(C(N)=O)s3)c2cc1OC` [GSK204559] to `COc1cccc(CNC(=O)NC2CCN(c3ccnc(Nc4cc(OC)c(OC)c(OC)c4)n3)C2)c1` (stereo not shown) [GSK1379765], the “%Inh” value rises from 11% to 24%.

`CC(C)S(=O)(=O)N1CCN(Cc2ccc3c(c2)nc(NC(=O)c2ccsc2)n3C[C@H](O)c2ccccc2)CC1` [GW635815] was tested, and the “%Inh” value was 0%.
